# Bioassay records: PubChem BioAssay, National Center for Advancing Translational Sciences (NCATS)
# A selection: hits, their analogues and other compounds. The true share with any hit is near 10%.
# PLK1 PBD block = PLK1 (human) polo-box domain binding inhibition; Plk1 PBD binding of FITC phosphopeptide, fluorescence polarization; Potency, µM, without a hit: max response, negative = inhibition, most hits filed as inhibitors; 2.8% of 360,000 active; AID 720504; also: potency is read from the fitted curve at half-maximal effect; series mostly up to about 57 µM; nearly all actives have a fitted effect of over 65% in size
# G9a inh = blocks human histone lysine methyltransferase G9a; Potency, µM (series often up to 102 µM), for the others: at the top dose activity, negative = inhibition, hits mostly inhibitors; G9a H3K9 monomethylation, AlphaScreen, 2 h; Q96KQ7; 8.8% of 350,000 active; also: potency is read from the fitted curve at half-maximal effect; nearly all actives have a fitted effect of over 75% in size
# Target sequence (Q96KQ7 913-1193 limits assumed): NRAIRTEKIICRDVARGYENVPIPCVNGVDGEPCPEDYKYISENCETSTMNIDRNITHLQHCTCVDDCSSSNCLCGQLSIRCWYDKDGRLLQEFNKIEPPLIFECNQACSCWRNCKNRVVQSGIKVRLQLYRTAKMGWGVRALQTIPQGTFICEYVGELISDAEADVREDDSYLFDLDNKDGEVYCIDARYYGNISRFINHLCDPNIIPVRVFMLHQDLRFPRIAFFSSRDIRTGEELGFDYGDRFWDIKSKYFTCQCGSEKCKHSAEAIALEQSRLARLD
#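 Methyltransferase reactions run at room temperature for 2 h (20 nM enzyme, 500 nM biotin-H3K9 peptide, 20 uM SAM) after a 15 min compound preincubation; product detected by AlphaScreen beads and anti-H3K9me1 antibody.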
# Mm-Cpn inhibitor = blocks the Methanococcus maripaludis chaperonin Mm-Cpn; AID 504842; 0.031% of 330,000 active; Potency, µM (top dose mostly 76.9 µM), for inactives: at the highest dose activity, negative = inhibition, actives largely listed as inhibitors; purified Mm-Cpn ATPase, ADP Transcreener TR-FRET; also: potency is read from the fitted curve at half-maximal effect; nearly all actives have a fitted effect of over 80% in size
#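 Eu-cryptate anti-ADP/ADP-d2 competition gives a ratio inversely related to ADP. Enzyme at 25 nM was pre-exposed to compound for 10 min, then given 10 uM ATP for 30 min, 37°C throughout.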
# Sfp PPTase inh = inhibitors of Bacillus subtilis Sfp phosphopantetheinyl transferase. Q9F4F7. Biochemical Sfp PPTase activity, qHTS. Potency, µM, for the others: largest response in the series, negative = inhibition, usual class: inhibitors. 3.5% of 310,000 active. AID 1490;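 also: the enzyme is Sfp with the accession as filed and its product quenches rhodamine fluorescence; potency is read from the fitted curve at half-maximal effect; 0% = enzyme reaction without inhibitor and -100% = no enzyme wells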
#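 Step 1, compound plus 15 nM Sfp-PPTase, 15 min, room temperature. Step 2, add rhodamine-CoA (5 uM) and BHQ-2-YbbR (12.5 uM). Step 3, read 525/598 nm fluorescence at 0 and 30 min.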
# VDR inhibitor = inhibitors of human vitamin D receptor. P11473. 0.93% of 400,000 active. Potency, µM, without a hit: max response, negative = inhibition, usual class: inhibitors. VDR-SRC2-3 peptide fluorescence polarization, 2 h; also: potency is read from the fitted curve at half-maximal effect
# Target sequence (P11473 whole entry, looked up): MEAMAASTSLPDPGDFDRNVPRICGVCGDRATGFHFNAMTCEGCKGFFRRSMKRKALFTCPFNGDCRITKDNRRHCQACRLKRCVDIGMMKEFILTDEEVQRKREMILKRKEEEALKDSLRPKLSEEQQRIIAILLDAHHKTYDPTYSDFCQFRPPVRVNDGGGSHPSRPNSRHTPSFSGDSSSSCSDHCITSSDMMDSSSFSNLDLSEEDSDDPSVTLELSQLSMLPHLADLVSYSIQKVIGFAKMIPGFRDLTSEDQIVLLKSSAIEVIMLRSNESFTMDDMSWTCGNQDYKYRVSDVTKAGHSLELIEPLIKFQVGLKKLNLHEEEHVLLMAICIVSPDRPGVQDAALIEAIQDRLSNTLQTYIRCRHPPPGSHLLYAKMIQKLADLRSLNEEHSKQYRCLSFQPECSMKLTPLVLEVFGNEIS
#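 Compounds are added to VDR with labelled SRC2-3 coactivator peptide and held 2 h at room temperature. Inhibition of the VDR–peptide interaction is then read as a change in fluorescence polarization.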
# CCT chaperon mod = cytosolic chaperonin activity modulation; purified chaperonin ATPase assay, HTRF ADP detection, 30 min; activity change, % (no concentration beside the values), hits read low; 0.3% of 360,000 active; AID 651819; in the data active = activity change below about -30%
#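 We incubate TRiC, 40 or 20 nM final, with library compounds at 76 uM and 10 uM ATP for 30 min at 37 °C. ADP formed is detected with Transcreener HTRF reagents after 30 min at room temperature.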
# Active calls of the source: *; ? = inconclusive; . = not tested or not shown; [ ] = dose if it differs, or a comment. Unless noted, calls follow the shape of the dose curve; as a rule, active = well fitted curve in the direction sought with a large enough effect; inconclusive = small, poorly fitted or top-dose-only effect, or another doubt; inactive = no such curve, though single readings can be large; an effect the other way counts as inactive or inconclusive. Unless noted, % is scaled to controls: 0 for no effect and ±100 for the full control effect.
SMILES,PLK1 PBD block,G9a inh,Mm-Cpn inhibitor,Sfp PPTase inh,VDR inhibitor,CCT chaperon mod
COc1cc(/C=N/Nc2nc(=O)[nH]nc2C)ccc1O,-27%,-127%[12.7 µM],1%,56µM*,9%,0
O=C(CSc1cccc[n+]1[O-])Nc1ccc(N2CCOCC2)cc1,.,56µM*,2%,11%,.,.
Cc1ccc(S(=O)(=O)C(CNS(=O)(=O)c2cc(F)ccc2F)c2cccs2)cc1 (stereo not drawn),.,6%[59 µM],.,.,9%,.
Cc1cc(Cl)ccc1OCC(=O)Nc1ccccc1C(=O)N1CCOCC1,1%,.,2%,12%,14%,-1
O=C(NNC(=S)Nc1ccccc1)c1ccncc1,-12%,?,-4%,3%,-29%,-2
O=c1[nH]c(=S)[nH]c(-c2ccccc2)c1Cc1c(O)ccc2ccccc12,.,16%[59 µM],.,.,22µM*,.
Cc1cccc(-c2nc(CS(=O)CC(=O)N3CCc4ccccc4C3)c(C)o2)c1 (stereo not drawn),?,32µM*,-4%,40µM*,-25%,-1
C=C1c2cccc(O)c2C(=O)C2C(=O)[C@]3(O)C(=O)C(C(N)=O)C(=O)[C@@H](N(C)C)[C@@H]3[C@@H](O)[C@H]12 (stereo partly drawn),?,.,?,.,-24%,0
CCOC(=O)C(CC(=O)O)NCc1ccco1 (stereo not drawn),-4%,40µM*,-2%,?,-21%,-1
O=C1C(=O)N(CCN2CCOCC2)C(c2ccc(Cl)cc2)/C1=C(/O)c1ccc(S(=O)(=O)N2CCOCC2)cc1 (stereo not drawn),-1%,56µM*,1%,-9%,-18%,0
Cc1ccc(NC(=O)Cn2c(=O)n(CC3CCC(C(=O)NC(C)C)CC3)c(=O)c3sccc32)cc1 (stereo not drawn),.,4%[59 µM],.,.,6%,.
O=C(COC(=O)c1ccc(Cl)c([N+](=O)[O-])c1)Nc1ccccc1OC(F)F,-8%,1.6µM*,1%,1%,-10%,-2
Cc1ccc(S(=O)(=O)CC(=O)Nc2nc(C(C)(C)C)cs2)cc1,1%,40µM*,2%,9%,8%,0
COc1ccc(CC(=O)NCCc2csc(-c3cccc(C)c3)n2)cc1,.,8%[59 µM],.,.,0%,.
O=[N+]([O-])c1ccc(/C=N/NS(=O)(=O)c2ccc(Cl)cc2)o1,?,3.5µM*,0%,-14%,-13%,0
COc1cc(/C=C2/C(=O)NN(c3cccc(Cl)c3)C2=O)cc(OC)c1O,20%,14µM*,-1%,-14%,79µM*,-1
COC(=O)c1ccc(OCCCCN2CC(C)OC(C)C2)cc1 (stereo not drawn),-17%,2.8µM*,-1%,56µM*,6%,-3
CSc1nc(N(C)NC(=O)c2ccccc2)c2ccccc2n1,-2%,-9%[59 µM],-1%,13%,14%,-1
COc1ccccc1-c1nc(C#N)c(N2CCN(c3cccc(Cl)c3)CC2)o1,1%,0.71µM*,5%,-12%,-5%,-2
O=[N+]([O-])c1ccc(N2CCN(Cc3ccc4c(c3)OCO4)CC2)nc1,-26%,.,0%,10%,0%,-1
O=C(CN1C=NS(=O)(=O)c2ccc(C(F)(F)F)cc21)Nc1cccc(C(F)(F)F)c1,.,-2%[59 µM],.,.,17%,.
COc1ccccc1NC1=C(N2CCCCC2)C(=O)c2ccccc2C1=O,-15%,6.3µM*,-2%,4%,?,-1
CCc1ccc(CNC(=O)C2CCN(C(=O)c3ccc(-n4ccc5ccccc54)s3)CC2)cc1,.,0%[59 µM],.,.,8%,.
CC(=O)N1CCc2cc(Br)cc(S(=O)(=O)N3CCC(C)CC3)c21,.,-28%[59 µM],.,.,-7%,.
CSc1ccc(C(=S)N2CCN(Cc3ccccc3)CC2)cc1,21µM*,32µM*,0%,14µM*,-19%,-4
SMILES,PLK1 PBD block,G9a inh,Mm-Cpn inhibitor,Sfp PPTase inh,VDR inhibitor,CCT chaperon mod
COc1ccc(CNC(=O)c2cc(=O)[nH]c3ccc(S(=O)(=O)N4CCCC4)cc23)c(OC)c1,.,9%[59 µM],.,.,9%,.
O=C(C1CC1)N1CCN(c2ccc([N+](=O)[O-])cc2)CC1,2%,.,.,.,5%,4
COCCNC(=O)[C@H]1C[C@@H]1[C@H](NP(=O)(c1ccccc1)c1ccccc1)c1ccccc1,5%,56µM*,-7%,-13%,6%,-1
Cc1[nH]c(=S)c(C#N)c(-c2ccco2)c1C(=O)N(C)C,-21%,3.5µM*,-4%,10µM*,1%,-1
COc1cccc(CNC(=O)C2Cc3cc(S(=O)(=O)N4CCCCCC4)ccc3N2C(C)=O)c1 (stereo not drawn),.,25%[59 µM],.,.,11%,.
CCOC(=O)C1(Cc2cccc(OC)c2)CCN(C2CCOCC2)CC1,-3%,50µM*,1%,0%,-4%,-2
O=C(/C=C/c1ccccc1Cl)Nc1ccncc1,-3%,50µM*,0%,-11%,4%,1
COC(=O)[C@H]1C[C@H]2CC[C@H](O)C[C@H]2N1Cc1c(F)cccc1Cl,.,.,.,14%,.,.
CCN1CCN(C(=O)c2cnn(-c3cccc(C)c3)c2C2CCN(C(=O)OC(C)(C)C)CC2)CC1,.,2%[59 µM],.,.,6%,.
COc1ccc(-c2cc(-c3cccs3)c(C#N)c(SCC(=O)NCc3ccco3)n2)cc1,-6%,-1%[59 µM],-1%,56µM*,8%,2
O=C(CN1C(=O)CCC1=O)Nc1nc(-c2ccccn2)cs1,-13%,15%,-2%,50µM*,-20%,-6
CN(C)CCCNC(=O)N1c2ccccc2C=Cc2ccccc21,27µM*,.,1%,10%,?,-5
S=c1[nH]nc(-c2ccc3ccccc3n2)n1Cc1ccccc1,-16%,?,-2%,2%,0%,-1
O=C1Nc2c(c(=O)[nH]c(=O)n2Cc2ccccc2)C1(NS(=O)(=O)c1ccccc1)C(F)(F)F (stereo not drawn),-16%,45µM*,2%,14%,4%,-1
CCN1C(=O)N(CC)c2cccc3cccc1c23,-4%,26%,-2%,13%,9%,-1
Cc1cccc(NC(=O)CN2C(=O)C(c3ccc(F)cc3)=NC23CCCCCC3)c1C,.,9%[59 µM],.,.,-11%,.
CN1CCC(N(C)CC(=O)Nc2ccc3c(c2)OC(F)(F)O3)CC1,-1%,.,-1%,50µM*,9%,2
COc1ccc(-c2nsc(SCC(=O)Nc3cc(C)on3)n2)cc1,9.5µM*,3.5µM*,-2%,16µM*,?,-2
O=C(O)c1cc(S(=O)(=O)Nc2ccc3cn[nH]c3c2)ccc1O,0%,?,0%,.,4%,-1
C[C@H]1Cc2c(COc3ccccc3)nc3c(c2CO1)CN(C(=O)NCCc1c[nH]c2ccccc12)CC3,.,.,.,-11%,.,.
CC1=CC(C)=Nc2ccc(C)cc2N1,-7%,45µM*,-1%,15%,1%,0
CCN(c1ccccc1)S(=O)(=O)c1nnc(NC(=O)c2ccccc2)s1,.,0%[59 µM],.,.,-2%,.
Cc1ccccc1C(=O)NN1C(=O)CSC1=S,-7%,-22%[59 µM],-19%,-23%,19%,-1
